High-throughput results deposited in PubChem by several laboratories.
Shown are actives, neighbours in structure and some others; about 7.2% of the full set was active somewhere.
VLA-4 inh: inhibition in a human VLA-4 binding assay. P13612. VLA-4 expressing cells, ligand binding flow cytometry. inhibition, % (about 7 µM as worked out from the volumes in the protocol). actives 0.2% (n = 330,000); in the data active means inhibition above about 50%
Target sequence (P13612 whole entry, looked up): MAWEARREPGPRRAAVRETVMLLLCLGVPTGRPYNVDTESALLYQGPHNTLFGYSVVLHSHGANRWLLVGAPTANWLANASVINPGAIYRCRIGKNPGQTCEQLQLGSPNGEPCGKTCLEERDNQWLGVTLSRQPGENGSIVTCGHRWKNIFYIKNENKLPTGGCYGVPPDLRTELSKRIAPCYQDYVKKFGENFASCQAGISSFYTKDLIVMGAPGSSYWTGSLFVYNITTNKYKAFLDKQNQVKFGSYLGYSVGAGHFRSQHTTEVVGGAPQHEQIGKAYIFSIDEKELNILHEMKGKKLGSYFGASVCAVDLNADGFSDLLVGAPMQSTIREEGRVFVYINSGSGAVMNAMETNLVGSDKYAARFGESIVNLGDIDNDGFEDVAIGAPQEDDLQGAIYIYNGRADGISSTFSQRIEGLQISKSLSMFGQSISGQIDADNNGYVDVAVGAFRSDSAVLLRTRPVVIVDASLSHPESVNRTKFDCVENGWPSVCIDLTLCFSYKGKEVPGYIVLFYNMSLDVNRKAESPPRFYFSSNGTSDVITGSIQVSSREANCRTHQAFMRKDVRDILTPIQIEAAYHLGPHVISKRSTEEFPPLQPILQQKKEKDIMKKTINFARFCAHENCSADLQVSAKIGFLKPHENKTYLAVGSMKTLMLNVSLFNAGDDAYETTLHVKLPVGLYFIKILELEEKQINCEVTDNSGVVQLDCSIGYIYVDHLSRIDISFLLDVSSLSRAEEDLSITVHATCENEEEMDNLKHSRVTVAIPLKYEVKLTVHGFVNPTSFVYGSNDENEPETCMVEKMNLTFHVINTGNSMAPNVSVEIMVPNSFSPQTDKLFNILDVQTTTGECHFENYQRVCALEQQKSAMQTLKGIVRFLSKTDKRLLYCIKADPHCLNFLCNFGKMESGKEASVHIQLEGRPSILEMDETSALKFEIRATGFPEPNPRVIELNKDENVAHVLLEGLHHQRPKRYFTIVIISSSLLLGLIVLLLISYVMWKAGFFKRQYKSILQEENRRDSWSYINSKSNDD
A1 inh: inhibitors of the anti-apoptotic protein A1, read as caspase activation | MEF A1-2A-BIM cells, Caspase-Glo 3/7 luminescence, 3 h; percent of clofoctol response, vehicle zero | caspase activation, % (test concentration not listed) | actives 0.066% (n = 330,000) | AID 2462;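 active means over half of replicate activation scores above 10%, or exactly half above 10 with the replicate mean above 10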
SUMO Mot1 rescue: blocks SUMOylation pathway, rescuing yeast Mot1-301 growth; growth rescue, % at 18.8 µM; S. cerevisiae Mot1-301 growth rescue, ATP luminescence, 38.5C; percent above DMSO median, 100 means doubled; actives 1% (n = 320,000);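 active means every valid replicate shows activation above 250% relative to neutral control wells; inactive means the rest, any valid replicate at or below 250%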;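 further: OY570 slx delta 5 strain wells were the positive control but not used for scaling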
AHR activator: activates the human aryl hydrocarbon receptor. actives 2.5% (n = 320,000). P35869. AHR-responsive luciferase reporter cells, luminescence. activation, % at 5 µM; in the data active means activation above about 47%;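 further: 0% = vehicle wells and 100% = reference agonist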
Efflux pump inh: antifungal efflux pump inhibition, Nile Red retention; S. cerevisiae Candida pump triplex; inhibition, % at 10 µM; actives 0.44% (n = 330,000);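 active means plate passing quality check with inhibition over a set limit, or well fluorescence over plate mean plus 4 SD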;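 further: Nile Red retained in pooled yeast measured as flow cytometry median fluorescence; 0% = buffer negative control and 100% = Enniatin B positive control; higher means more Nile Red kept so more efflux inhibition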
ALR H2O2 inh: human ALR oxidase inhibition via reduced H2O2 | actives 3.8% (n = 290,000) | AID 485317 | P55789 | inhibition, % (test concentration not listed) | purified ALR, DTT oxidation, H2O2 HRP-luminol luminescence;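 active means mean replicate inhibition above about 79%, with every replicate also reaching it, limit read from the data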
* = called active by the depositor; i = inactive; ? = inconclusive; · = no result shown.

SMILES	VLA-4 inh	A1 inh	SUMO Mot1 rescue	AHR activator	Efflux pump inh	ALR H2O2 inh
CC(Sc1ccc(Cl)cc1)C(=O)N(C)CC(=O)Nc1ccc(N2CCOCC2)cc1 (stereo not given)	8	1	65	1	0	92*
CCc1nc(N2CCCCC2C(=O)O)c2oc3ccccc3c2n1 (stereo not given)	6	0	6	17	0	5
Cc1cccc(C(=O)NNC(=S)NC(=O)c2cccs2)c1	-15	1	-14	21	0	36
Cc1ccc(-c2nc(-c3ccncc3)no2)cc1C	-5	-5	31	6	0	-6
CC1(C)OC1COc1c2ccoc2cc2oc(=O)ccc12 (stereo not given)	18	1	-2	68*	0	-2
CN(CCCNC(=O)CCC(=O)N1CCOc2ccc(Cl)cc21)Cc1ccccc1	14	0	-7	1	0	93*
CCCn1c(=O)c(C(=O)NNC(=O)c2cccc([N+](=O)[O-])c2)c(O)c2ccccc21	2	0	-5	0	0	7
CCN(CC(=O)NCc1cccs1)C(=O)COc1ccc(C(N)=O)cc1	3	·	·	0	0	·
COc1ccc(-c2nc(CS(=O)CC(=O)NCCCN3CCCC(C)C3)c(C)o2)cc1OC (stereo not given)	11	2	-16	-2	0	99*
CCOC(=O)c1[nH]c2ccccc2c1NC(=S)Nc1ccccc1C	9	-2	10	59*	0	·
COc1ccccc1NC(=O)N(Cc1ccccc1)C1=NCC(C)S1 (stereo not given)	7	0	7	5	1	-8
CC(=O)NC/C(C)=N\Nc1ccc([N+](=O)[O-])cc1	-83	0	279*	0	0	·
Cc1cc(N2CCN(c3ccccc3)CC2)nc(-c2ccccc2O)n1	9	0	8	78*	0	-2
CN1CCN(c2ccc(CNS(=O)(=O)c3ccc(Cl)cc3)cc2)CC1	6	0	-3	-1	0	1
O=C(NCCc1ccccc1)c1cc2sccc2n1Cc1ccccc1	0	3	1	8	0	-2
Cc1ccc(C(=O)OCC(=O)N2CC(C)CC(C)C2)cc1S(=O)(=O)N1CCOCC1 (stereo not given)	1	1	13	19	0	-18
Cc1oc(-c2ccccc2Cl)nc1CS(=O)CC(=O)NCc1ccccc1Cl (stereo not given)	2	1	-7	0	0	99*
CCOC(=O)c1c(N)sn(-c2ccccc2C)c1=S	12	0	10	2	0	97*
O=C(NC(=S)Nc1cccc2cccnc12)c1cccs1	5	0	50	70*	0	-12
c1ccc(Cc2nn3c(Cn4nnc5ccccc54)nnc3s2)cc1	-7	21*	7	1	0	-6
COc1cc(/C=N/Nc2ccccn2)cc(OC)c1O	2	0	3	24	0	99*
CCOc1cc(/C=N/Nc2ncnc(Cl)c2N)ccc1O	-3	0	-4	20	0	99*
CCOC(=O)[C@H]1[C@H]2COc3ccc(C)cc3[C@@H]2N2C(=O)c3cc(F)c(F)cc3NC(=O)[C@@]12C	·	0	11	-1	·	·
Cc1ccc(S(=O)(=O)N(C)CC(=O)NNC(=O)CCC(=O)c2ccc(F)cc2)cc1	6	0	11	1	0	-3
CCn1c(SCC(=O)Nc2cccc(C(C)=O)c2)nnc1C(C)C	0	0	-3	2	0	99*
SMILES	VLA-4 inh	A1 inh	SUMO Mot1 rescue	AHR activator	Efflux pump inh	ALR H2O2 inh
Cc1ccc2[nH]c(O)c(N=NC(N)=S)c2c1	6	0	-16	-3	1	-5
C(=N\Nc1ccccn1)/c1ccc2c(c1)OCCO2	20	1	-14	18	0	98*
COc1ccc(S(=O)(=O)N2CCC(C(=O)Nc3ccccc3N3CCCC3)CC2)cc1OC	-13	1	6	4	0	97*
CCOC(=O)C1CCN(C(=O)N(CC)CC)CC1	7	1	6	-1	0	0
CN(C(=O)COC(=O)c1ccccc1SCC(=O)N1CCCC1)C1(C#N)CCCCC1	6	1	-13	4	0	·
Cc1nc(SCC(=O)Nc2ccc(CN3CCCC3)cc2)c2c(C)c(C)sc2n1	1	0	4	-1	0	99*
Cc1ccc(Cl)cc1N1CCN(C(=O)c2noc(C)c2[N+](=O)[O-])CC1	-11	·	·	0	0	9
c1ccc2[nH]c(CSc3ncnc4c3oc3ccccc34)nc2c1	-18	0	30	53*	0	14
CN1CCN(C(=S)NCCc2ccccc2)CC1	3	0	9	2	0	-1
Cc1ccc(-c2csc(N(CC3CCCO3)C(=O)c3ccco3)n2)cc1 (stereo not given)	-21	0	872	51*	0	-2
COc1ccccc1NC(=O)/C(=C\c1cccnc1)NC(=O)c1ccccc1	9	1	-8	19	0	12
COc1cc(/C=N/N=C2/C(=O)Nc3ccccc32)cc(OC)c1O	3	0	-1	34	0	95*
Cc1cc(-c2cc(N)n(-c3ccccc3)n2)c(C)n1C1CCCC1	-12	0	-13	13	0	-2
CCN(c1ccccc1)S(=O)(=O)c1ccc(Oc2ccccc2C(C)=O)nc1	3	0	-13	4	0	1
CCOc1ccc(C(=O)Nc2ccc(N3CCN(C)CC3)cc2)cc1	8	0	-7	1	0	0
COc1cc(/C=N/NC(=O)CCn2nc(C)cc2C)ccc1O	-14	2	-3	1	0	·
COc1ccc(/C=C2/NC(=O)N(CC(=O)Nc3cccc(C)c3)C2=O)cc1O	-5	0	14	2	0	-12
O=C1CCc2cc(S(=O)(=O)Nc3ccc(F)cc3)cc3c2N1CC3	6	1	-7	22	0	4
Cc1cc(C)c(S(=O)(=O)NCC2CCC(C(=O)NCc3ccccn3)CC2)c(C)c1 (stereo not given)	16	-1	-5	2	0	-62
CC(C)C(NC(=O)c1c(F)cccc1F)C(=O)NCc1ccc(S(=O)(=O)N2CCOCC2)cc1 (stereo not given)	11	-1	6	0	0	-2
CCOc1ccccc1NC(=S)NCc1cccn1C	-6	0	-24	2	0	2
O=S(=O)(Nc1ncnc2sc3c(c12)CCC3)c1cc(F)ccc1F	-2	1	16	27	0	94*
c1ccc(N2CC3CCc4ccccc4C3=N2)cc1 (stereo not given)	3	-2	17	57*	0	?
CCCC(=O)Nc1ccc(-c2csc(N/N=C\c3ccncc3)n2)cc1	-9	-1	-22	2	0	98*
